A3G deaminase – blocks human APOBEC3G single-stranded DNA deamination; recombinant A3G, ssDNA deamination FAM/TAMRA fluorescence; Q9HC16; inhibition, % at 20 µM; 0.28% of 330,000 active;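 active = inhibition of at least 40% at 20 µM, with no more than 30% in the related APOBEC3A deaminase screen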;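 also: plate controls were DMSO wells with A3G for no effect and wells lacking A3G enzyme for full effect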
Target sequence (Q9HC16 whole entry, looked up): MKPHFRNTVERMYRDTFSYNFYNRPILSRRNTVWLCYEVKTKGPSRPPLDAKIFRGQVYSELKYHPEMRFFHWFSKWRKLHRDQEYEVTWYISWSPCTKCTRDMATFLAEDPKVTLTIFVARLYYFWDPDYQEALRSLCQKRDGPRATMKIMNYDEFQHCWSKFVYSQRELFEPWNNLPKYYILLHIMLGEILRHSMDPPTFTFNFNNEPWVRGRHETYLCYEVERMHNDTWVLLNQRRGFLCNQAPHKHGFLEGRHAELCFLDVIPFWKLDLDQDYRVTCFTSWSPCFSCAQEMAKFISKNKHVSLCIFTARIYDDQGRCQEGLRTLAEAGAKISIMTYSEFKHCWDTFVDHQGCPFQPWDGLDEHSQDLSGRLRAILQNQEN
ALR H2O2 inh – human ALR oxidase inhibition via reduced H2O2. 3.8% of 290,000 active. inhibition, % (concentration not given with the values). purified ALR, DTT oxidation, H2O2 HRP-luminol luminescence;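 active = mean replicate inhibition above about 79%, with every replicate also reaching it, limit read from the data; inconclusive = only one of the two criteria met; inactive = mean below limit and not every replicate reaching it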
Target sequence (P55789 whole entry, looked up): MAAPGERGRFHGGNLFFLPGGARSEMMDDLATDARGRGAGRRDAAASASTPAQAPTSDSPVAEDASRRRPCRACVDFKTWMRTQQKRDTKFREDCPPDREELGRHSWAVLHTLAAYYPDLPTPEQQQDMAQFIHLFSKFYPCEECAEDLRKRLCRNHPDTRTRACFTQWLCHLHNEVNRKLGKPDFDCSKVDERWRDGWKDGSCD
APOBEC3A inh – blocks human APOBEC3A ssDNA deamination. P31941. recombinant A3A, FAM/TAMRA ssDNA deamination fluorescence. inhibition, % at 20 µM. 0.41% of 330,000 active. AID 493011;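 active = at least 40% inhibition at 20 µM here, with at most 30% in a related deaminase screen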;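 also: plate controls were A3A with DMSO for no effect and wells lacking A3A enzyme for full effect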
CR mimetic SO – yeast age-related superoxide inhibition as caloric restriction mimetic; superoxide response (% of plate mean), % at 10 µM; 0.18% of 330,000 active; S. cerevisiae aged cells, superoxide DHE fluorescence; stronger effect = lower value;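 active = superoxide response under a set limit, about three screen SD below normal, cut at about 65% in these data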;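 also: yeast aged for seven days with compound at 30 °C before DHE staining; 100% = average MFI of all compound-treated wells on the plate with controls excluded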
CendR NRP1 mod – NRP-1/CendR interaction modulation; O14786; FAM-RPARPAR peptide binding to NRP-1, fluorescence polarization; inhibition, % at 25 µM; 0.85% of 360,000 active; AID 602438;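 active = inhibition or corrected inhibition above about 18%, plus a signal ratio from 0.5 to 1.5, limit read from the data, passing the limit was not always enough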
PfM18AAP inh-1 – PfM18AAP enzyme inhibition; 1.2% of 290,000 active; recombinant PfM18AAP, H-Glu-NHMec fluorogenic cleavage; inhibition, % at 7.35 µM;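 active = inhibition above the campaign mean inhibition over all tested compounds plus 3 SD, cut at about 28% in these data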;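 also: 0% = plate median of test compound wells and 100% = 2 mM ZnCl2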
PfM18AAP inh-2 – PfM18AAP inhibition, confirmation; AID 2170; 28% of 2,400 active; inhibition, % at 7.35 µM; shares compounds with PfM18AAP inh-1; recombinant PfM18AAP, H-Glu-NHMec fluorogenic cleavage;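 active = mean inhibition over replicate wells above the hit cutoff set for the earlier primary screen, cut at about 29% in these data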;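 also: 0% = median of test compound wells and 100% = 2 mM ZnCl2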
CTSL1 confirm – Cathepsin L (human) inhibition, confirmation. inhibition, % at 5.96 µM. 2,400 tested, under 10 active. shares compounds with PfM18AAP inh-1. purified cathepsin L1, Z-Leu-Arg-MCA fluorescence;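 active = average inhibition across replicates above the hit cutoff set in the earlier primary screen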;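 also: 0% = median of test compound wells and 100% = Z-Phe-Ala-diazomethylketone 1 µM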
Starred values were filed as active, the others as inactive; u = inconclusive; x = no result given. Shown are actives, neighbours in structure and some others; about 5.2% of the full set was active somewhere.

SMILES	A3G deaminase	ALR H2O2 inh	APOBEC3A inh	CR mimetic SO	CendR NRP1 mod	PfM18AAP inh-1	PfM18AAP inh-2	CTSL1 confirm
O=C(NCCCN1CCN(c2ccccc2F)CC1)C1CCCN(S(=O)(=O)c2cnc[nH]2)C1 (stereo not given)	-4	x	0	94	-4	-3	x	x
CC(=O)ONC(=Nc1ccccc1)c1nonc1N	-3	16	0	84	3	36*	-6	-46
O=C(NC(=S)NNC(=O)c1ccccc1O)c1cccs1	-8	4	-5	79	-5	44*	3	-2
CC(C)N1C(=O)C(=O)N(CC(=O)N(C)c2ccccc2)C1=O	-6	x	-2	105	6	x	x	x
CCN1CCn2c3c(c4cc(Cl)ccc42)CCCC31 (stereo not given)	-7	51	-2	109	-20	2	x	x
Nc1cc(-c2cccc([N+](=O)[O-])c2)[nH]n1	-5	72	-3	126	-8	-2	x	x
CC(C)(C)c1nnc(N/N=C/c2ccc(Br)cc2)n(N)c1=O	-1	x	0	98	12	43*	-38	2
Cc1cccc(C)c1NC(=O)CSc1nnc(NC(=O)C2CC2)s1	0	1	1	95	6	1	x	x
COC(=O)c1c(C)nc(C)c(C(=O)OC)c1-c1ccsc1	-3	-6	3	85	6	5	x	x
COc1ccc(CC(=O)NCc2n[nH]c(=S)n2-c2cccc(C)c2)cc1	3	34	-6	110	7	40*	-17	3
N#CCCn1cc(/C=C2\NC(=S)N(c3ccccc3)C2=O)c(-c2ccc(-c3ccccc3)cc2)n1	1	1	2	105	6	1	x	x
O=C(CSc1nc(=O)n(CCCN2CCOCC2)c2c1CCCC2)Nc1ccccc1Cl	-6	-4	-1	119	12	x	x	x
Cc1c(Br)c(=O)oc2c(Br)c(O)c(O)cc12	x	98*	x	95	-79	39*	9	-10
COc1ccc(C2=Nc3ccccc3OC2)cc1	-1	10	0	91	-15	39*	-26	-1
N#CCCNS(=O)(=O)c1ccc(C(=O)OCC2CCCCC2)cc1	-1	0	0	103	0	-3	x	x
CC(Cc1nnc(N)s1)c1ccccc1 (stereo not given)	5	-15	-3	98	-5	20	x	x
O=C(Cc1ccc([N+](=O)[O-])cc1)c1c(O)cc(O)cc1O	0	53	2	102	-18	44*	21	-9
O=S(=O)(Nc1ncn[nH]1)c1ccc2ccccc2c1	0	-5	0	115	-6	51*	41*	-2
CC(=O)Nc1cccc(NC(=O)Nc2ccc(C)c(Cl)c2)c1	-8	x	1	104	12	-2	x	x
COc1ccccc1C(=O)NCCC(=O)N1CCN(S(=O)(=O)c2cccc(Cl)c2)CC1	-5	-7	-5	99	8	x	x	x
O=C1OCC(CC2=C(O)C(=O)OC2)=C1O	x	x	x	x	-6	x	x	x
O=C(Nc1ccccc1N1CCOCC1)c1ccc(Cl)c(S(=O)(=O)N2CCCC2)c1	-4	-3	3	96	3	x	x	x
Cc1ccc(Oc2cc(C)nc(-c3ccccc3O)n2)cc1	-2	2	-1	89	18	7	x	x
CN(Cc1ccccc1)C(=O)CN(C)S(=O)(=O)c1ccc(F)cc1	-5	-5	-1	118	23	2	x	x
COc1ccc(CC(=O)OCC(=O)NC(=O)Nc2ccccc2F)cc1	1	x	-2	81	5	x	x	x
SMILES	A3G deaminase	ALR H2O2 inh	APOBEC3A inh	CR mimetic SO	CendR NRP1 mod	PfM18AAP inh-1	PfM18AAP inh-2	CTSL1 confirm
COc1ccc(-n2c(SCC(=O)NCc3cccs3)nc3[nH]ncc3c2=O)cc1	-4	0	1	79	3	52*	34*	0
Clc1ccc(N=c2ssnc2Cl)nc1	20	37	-1	81	-5	39*	24	-4
O=C(Nn1cnnc1)c1cc(-c2ccccn2)nc2ccccc12	-2	-20	-7	114	4	50*	47*	-4
O=c1ccc2[n+]([O-])c3ccc(O)cc3oc-2c1	x	x	x	x	7	39*	-37	4
CCOC(=O)CNC(=S)n1ncnc1N	-5	2	-2	83	8	58*	-14	2
O=[N+]([O-])c1cccc(-c2cn(-c3ccccc3)c(=S)[nH]2)c1	-5	2	-5	108	5	50*	50*	-4
COc1cc2[nH]c(=S)nc(NCc3ccccc3)c2cc1OC	-7	-7	-2	100	-3	5	x	x
CC[n+]1c(C)sc2c3ccsc3ccc21	20	46	29	91	-11	55*	9	6
CCOc1ccccc1OCCCC(=O)NC1CCCc2ccccc21 (stereo not given)	-3	-4	3	111	7	-10	x	x
CCOC(=O)c1c(NC(=O)CSc2ncn[nH]2)sc(C(C)=O)c1C	-9	-5	-2	107	11	33*	23	5
Cc1onc(-c2ccccc2Cl)c1C(N)=O	1	-31	1	103	2	-10	x	x
C/C(=N/Nc1nc(C)cc(-c2ccccc2)n1)c1ccco1	0	1	0	94	1	13	x	x
O=C(Cc1csc(NC(=O)Nc2cccc(Cl)c2)n1)NCc1ccccn1	-12	x	-5	105	-3	x	x	x
Cc1ccc(/C=c2\sc3n(c2=O)CN(c2cccc(Br)c2)CN=3)o1	3	-1	-1	92	-13	37*	-58	-2
COc1ccc(-n2c(O)c(/C=N/n3cnnc3)c3ccccc3c2=O)cc1	-4	28	-8	95	6	67*	74*	5
COc1ccc(Cl)cc1NC(=O)CN(C)CC(=O)Nc1cc(OC)c(OC)c(OC)c1	-18	x	-2	104	-1	0	x	x
Oc1ccc(/C=N/NC(=S)NCCN2CCOCC2)c(O)c1	-16	x	15	107	-8	52*	27	12
Cc1cc(=O)n2nc(N3CCC(C(=O)NCc4cccc(Cl)c4)CC3)sc2n1	-4	0	-3	89	-4	-6	x	x
CCC(C(=O)NCc1ccccc1)n1c(C2CCN(C(C)=O)CC2)nc2ccccc21 (stereo not given)	x	x	x	x	-3	x	x	x
O=C(N/N=C/c1ccccn1)C(O)c1ccccc1 (stereo not given)	-4	-3	-2	99	6	1	x	x
CCC(=O)N1CCCC(C)(C(=O)Nc2ccc(OC)c(F)c2)C1 (stereo not given)	x	x	x	x	-9	x	x	x
COc1cccc(CNC(=O)C2CCN(S(=O)(=O)c3ccc4c(c3)C(C)(C)C(=O)N4C)CC2)c1	x	x	x	x	1	x	x	x
N#C/C(=C\c1ccc(-c2cccc(C(F)(F)F)c2)o1)C(=O)Nn1cnnc1	2	7	4	94	-23	33*	16	8
CCC1CCC2(CC1)NNC(=S)NN2	-1	-1	3	97	10	35*	39*	0

High-throughput results from PubChem BioAssay.
